# Source: PubChem
# This is a sample that favours compounds with a hit; in the whole collection about 19% have one here.
# TDP1 cell CPT: DT40-hTDP1 cell growth loss with CPT; chicken DT40 Tdp1-/-;hTDP1 cells + 20 nM CPT, ATP luminescence, 48 h; 420,000 compounds, 12% hits; Potency, µM (titrated, usually from 46.2 µM), inactives show at the highest dose activity change, negative = growth inhibition, actives largely listed as inhibitors; AID 686979; also: nearly all actives have a fitted effect of over 55% in size
#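 Chicken DT40 Tdp1-/- cells stably complemented with human TDP1 were seeded at 400 cells/well in medium containing 20 nM camptothecin, exposed to pin-transferred compounds, and grown at 37 °C for at least 48 hr. Viability was read as ATP luminescence.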
# TDP1 block: blocks human tyrosyl-DNA phosphodiesterase 1 | Q9NUW8 | recombinant TDP1, AlphaScreen DNA substrate cleavage | Potency, µM (doses to about 130 µM), inactives show at the top dose activity change, negative = inhibition, usual class: inhibitors | 350,000 compounds, 0.28% hits; also: nearly all actives have a fitted effect of over 40% in size
#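 Steps: enzyme plus compound, 15 min RT; add biotin/phosphotyrosine-FITC oligonucleotide (15 nM final), react 5 min; add donor/acceptor beads (10 ug/ml final), 10 min; read AlphaScreen. Tdp1 at 1 nM final.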
# VP16 counter: inhibits Gal4-VP16 luciferase reporter, ROR gamma counter-screen. 310,000 compounds, 3.5% hits. Drosophila S2 Gal4-VP16 UAS-luciferase, luminescence, 20 h. Potency, µM (top dose mostly 53.6 µM), inactives show at the highest dose activity, negative = inhibition, usual class: inhibitors;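 also: Gal4-VP16 expression switched on by copper sulfate through the metallothionein promoter; nearly all actives have a fitted effect of over 50% in size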
# RORgamma inh: ROR gamma (mouse) transcription inhibition; Drosophila S2 Gal4-RORgamma UAS-luciferase reporter, 20 h; Potency, µM (highest dose often 53.6 µM), for the others: at the top dose activity change, negative = inhibition, actives largely listed as inhibitors; AID 2551; 310,000 compounds, 5.4% hits; also: nearly all actives have a fitted effect of over 60% in size
# Target sequence (P51450 whole entry, looked up, the tested form may be a part): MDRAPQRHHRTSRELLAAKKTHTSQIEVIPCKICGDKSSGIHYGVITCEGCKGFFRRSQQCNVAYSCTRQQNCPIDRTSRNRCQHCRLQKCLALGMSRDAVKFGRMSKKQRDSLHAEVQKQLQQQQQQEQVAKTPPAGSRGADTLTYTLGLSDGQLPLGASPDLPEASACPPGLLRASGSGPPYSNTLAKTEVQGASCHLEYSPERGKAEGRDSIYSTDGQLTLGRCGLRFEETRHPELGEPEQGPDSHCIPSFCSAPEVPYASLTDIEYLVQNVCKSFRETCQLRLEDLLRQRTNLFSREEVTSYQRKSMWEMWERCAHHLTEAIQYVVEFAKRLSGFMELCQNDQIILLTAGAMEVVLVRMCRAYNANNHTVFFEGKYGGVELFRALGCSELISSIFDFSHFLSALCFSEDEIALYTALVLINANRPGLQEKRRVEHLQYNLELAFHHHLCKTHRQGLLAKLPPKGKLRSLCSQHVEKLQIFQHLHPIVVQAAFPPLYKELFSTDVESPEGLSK
#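 ROR gamma transcriptional activity was tracked as Gal4-UAS luciferase output in stably transfected Drosophila Schneider cells, with compound added 1 hr before 700 uM copper sulfate induction and a 20 hr ambient-temperature incubation.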
# DT40 TDP1 no CPT: qHTS for Inhibitors of human tyrosyl-DNA phosphodiesterase 1 (TDP1): qHTS in cells in absence of CPT; DT40 Tdp1-/- hTDP1 cells, no CPT, ATP luminescence, 48 h; Potency, µM (doses to about 46.2 µM), for inactives: at the highest dose activity change, negative = growth inhibition, actives largely listed as inhibitors; 420,000 compounds, 15% hits; also: nearly all actives have a fitted effect of over 55% in size
#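 No-CPT arm: Tdp1-/-;hTDP1 DT40 cells (400/well) plus compounds, incubated ≥48 hr at 37 °C. Readout CellTiter-Glo luminescence.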
# Active calls of the source: *; ? = inconclusive; nt = no result given; ! = not active in a repeat; [ ] = dose if it differs, or a comment. Calls follow the shape of the dose curve; as a rule, active = well fitted curve in the direction sought with a large enough effect; inconclusive = small, poorly fitted or top-dose-only effect, or another doubt; inactive = no such curve, though single readings can be large; an effect the other way counts as inactive or inconclusive. % is scaled to controls: 0 for no effect and ±100 for the full control effect; potency is read from the fitted curve at half-maximal effect.
SMILES,TDP1 cell CPT,TDP1 block,VP16 counter,RORgamma inh,DT40 TDP1 no CPT
COc1ccc(CN2CCC(C(=O)Nc3ccc(Oc4cccnc4)cc3)CC2)c(C)c1C,?,4.3%,?,-6.0%,2.91µM*
COc1ccc(NC(=O)COC(=O)CC2CCCCC2)cc1,-3.6%,-4.3%,nt,nt,6.6%
CC(c1ccccc1)n1c(-c2ccccc2)n[nH]c1=S (configuration not stated),-17.0%,nt,nt,nt,-29.7%
CCc1ccc2oc(C(=O)Nc3nc(-c4ccc(F)cc4)ns3)c(C)c2c1,?,0.0%,nt,nt,?
C=CC[C@H](CC(=O)N(CCO)Cc1ccccc1)C(=O)N[C@@H](COC(=O)[C@@H](CC=C)CC(=O)OC(C)(C)C)Cc1c[nH]c2ccccc12,?,3.9%,nt,nt,?
CCOC(=O)C1CCN(C(=O)CNC(=O)c2nn(-c3ccc(OC)c(OC)c3)c(=O)c3ccccc23)CC1,2.9%,6.5%,-16.7%,-14.9%,?
CCOC(=O)c1cnc2ccc(C(=O)OC)cc2c1NCCCN1CCOCC1,?,nt,-0.9%,32.1%,?
Cc1ccc(CNS(=O)(=O)c2ccc(N3CCCCS3(=O)=O)cc2)cc1,11.6µM*,3.8%,nt,nt,16.4µM*
CCCc1[nH]nc2c1C(c1cn[nH]c1-c1ccc(F)cc1)C(C#N)=C(N)O2 (configuration not stated),9.2µM*,8.1%,?,-10.6%,10.3µM*
O=[N+]([O-])c1cccc(SSc2cccc([N+](=O)[O-])c2)c1,3.66µM*,nt,nt,nt,4.61µM*
COc1cc(C(=O)NCCOc2cc(C)cc(C)c2)c(Br)c(OC)c1OC,16.4µM*,5.9%,3.6%,17.4%,?
C#Cc1ccc([C@@H]2C=C(C(=O)Nc3ccccc3)O[C@H](OCC)[C@H]2CCCO)cc1,16.4µM*,2.6%,3.0%,44.1%,13µM*
Cc1ccnc(NCn2nnc3ccccc32)c1,16.4µM*,-1.0%,-1.3%,1.0%,?
COC(=O)C1CN(C(=O)COc2ccc(Cl)c(C)c2)c2ccccc2O1 (configuration not stated),-0.9%,nt,4.0%,?,-10.6%
CCC(C)(C)NC(=O)c1sccc1Oc1ccc(F)cc1[N+](=O)[O-],2.2%,5.9%,-0.7%,17.6%,?
Cc1ccccc1-n1ncc2c1CC(C)(C)CC2NC(=O)c1ccncc1 (configuration not stated),-9.9%,1.1%,-0.2%,4.2%,-20.3%
COc1ccccc1C1=CC(=O)C[C@H](c2ccc3c(c2)OCO3)C1,16.4µM*,-10.0%,nt,nt,18.4µM*
CCOC(=O)N1CCC(n2c(SCC(=O)NCc3ccccc3)nc3ccccc3c2=O)CC1,23.1µM*,7.1%,-5.5%,-44.5%,20.6µM*
Cc1cccc(S(=O)(=O)NC2CCCCCCC2)c1,20.6µM*,4.7%[0.0935 µM],-7.2%,14.4%,?
Cc1ccc2[nH]c(=O)c(CN(CCCN3CCOCC3)C(=O)Nc3ccc(Cl)cc3)cc2c1,14.6µM*,-7.6%,-3.3%,6.1%,16.4µM*
Cc1cc(C)nc(NC(=S)Nc2cccc(Cl)c2Cl)c1,-16.4%,2.6%,1.78µM*,0.398µM*,-23.4%
COc1cccc(N2CCN(C(=O)CC(C)(C)CC3=NS(=O)(=O)c4ccccc4N3)CC2)c1,14.6µM*,8.4%,?,32.8%,4.61µM*
COc1ccc2cc(CN(CC3CCCO3)C(=S)NCc3ccco3)c(=O)[nH]c2c1 (configuration not stated),-16.7%,6.0%,-1.3%,?,?
O=C(CCCN1C(=O)/C(=C/c2ccccc2Cl)SC1=S)NNC(=O)c1ccc(Cl)cc1Cl,?,nt,4.47µM*,0.224µM*,-9.1%
COc1ccc(-c2cn3nc(N4CCCC(C(=O)NCc5ccccc5OC)C4)sc3n2)cc1 (configuration not stated),18.4µM*,2.5%,nt,nt,?
CCN1CCN(CC(O)COc2cccc(OC)c2)CC1 (configuration not stated),5.9%,5.7%,-3.3%,-19.0%,5.4%
COc1ccc(Nc2ncc(C(=O)Nc3ccc(F)cc3F)c3ccccc23)cc1,13µM*,8.8%,nt,nt,18.4µM*
CC(C)(C)NC(=O)NC(=O)COC(=O)C1CC(=O)N(Cc2ccccc2)C1 (configuration not stated),-2.2%,0.0%,-12.6%,-0.9%,-4.1%
CCN1CCN(c2ccc(NC(=O)CCc3c(C)nc4c(-c5ccc(F)cc5)c(C)nn4c3C)cc2)CC1,10.3µM*,0.0%,3.9%,2.2%,5.8µM*
